Values without a mark were called inactive. For some assays here: Results with a measured potency or affinity are listed apart. Calls of active or inactive are those of the source. Unless noted, the rule behind the calls is not given here.
Experiments:
[1] = antimalarial activity against Dd2 strain (AID 2302;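 active = growth inhibition above 50% at the single 2 µM test dose, taken to imply half-maximal potency below 2 µM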;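 note: 0% = DMSO untreated growth and 100% = chloroquine plus artemisinin killed control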); conditions: P. falciparum Dd2 in RBCs, LDH growth readout, 72 h; at 2 µM; active compounds read high
[2] = human hepatoma cell viability loss – ATP luminescence, cytotoxicity control for P. falciparum antimalarial project, primary screen (AID 2303;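 active = inhibition above 50%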;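 note: 0% = DMSO wells and 100% = digitonin-killed cells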); conditions: HepG2 viability, 24-48 h, at 10 µM, active compounds read high
[3] = biological target: L-lactate dehydrogenase (Plasmodium falciparum (isolate CDC / Honduras)) (UniProt Q27743); assay: PfLDH activity inhibition – cell lysate, 3D7 strain, counter-screen for P. falciparum growth inhibition project (AID 2304);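 note: 0% = vehicle and 100% = reference inhibitor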; conditions: P. falciparum 3D7 crude extract, LDH APAD/NBT absorbance; at 2 µM; active compounds read high
Chain of L-lactate dehydrogenase (Plasmodium falciparum (isolate CDC / Honduras)) (Q27743 whole entry, looked up): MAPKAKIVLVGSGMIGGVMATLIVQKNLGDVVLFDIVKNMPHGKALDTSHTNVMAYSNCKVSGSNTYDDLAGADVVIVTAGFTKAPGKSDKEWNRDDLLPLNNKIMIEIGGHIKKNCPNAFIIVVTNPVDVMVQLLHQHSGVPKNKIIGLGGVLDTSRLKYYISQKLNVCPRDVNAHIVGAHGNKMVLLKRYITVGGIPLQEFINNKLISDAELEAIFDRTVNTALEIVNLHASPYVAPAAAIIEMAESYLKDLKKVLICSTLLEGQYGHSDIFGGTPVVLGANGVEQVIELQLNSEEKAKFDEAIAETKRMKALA

[4] = inhibition of 3D7 malaria parasite growth – strain 3D7 (AID 2306);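 note: 0% = DMSO wells and 100% = chloroquine plus artemisinin control wells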; conditions: P. falciparum 3D7 erythrocytic growth, LDH absorbance, 72 h; at 2 µM; active compounds read high
[5] = biological target: Calcium-dependent protein kinase 1 (Plasmodium falciparum (isolate 3D7)) (UniProt P62344); assay: PfCDPK1 kinase inhibitors, biochemical, TCAMS library (AID 1159585; cut-off not given, nearly all actives have IC50 up to about 0.98 µM;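 note: inhibitors leave more ATP so luminescence rises with inhibition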); conditions: recombinant PfCDPK1, Kinase-Glo ATP depletion luminescence
Chain of Calcium-dependent protein kinase 1 (Plasmodium falciparum (isolate 3D7)) (P62344 whole entry, looked up): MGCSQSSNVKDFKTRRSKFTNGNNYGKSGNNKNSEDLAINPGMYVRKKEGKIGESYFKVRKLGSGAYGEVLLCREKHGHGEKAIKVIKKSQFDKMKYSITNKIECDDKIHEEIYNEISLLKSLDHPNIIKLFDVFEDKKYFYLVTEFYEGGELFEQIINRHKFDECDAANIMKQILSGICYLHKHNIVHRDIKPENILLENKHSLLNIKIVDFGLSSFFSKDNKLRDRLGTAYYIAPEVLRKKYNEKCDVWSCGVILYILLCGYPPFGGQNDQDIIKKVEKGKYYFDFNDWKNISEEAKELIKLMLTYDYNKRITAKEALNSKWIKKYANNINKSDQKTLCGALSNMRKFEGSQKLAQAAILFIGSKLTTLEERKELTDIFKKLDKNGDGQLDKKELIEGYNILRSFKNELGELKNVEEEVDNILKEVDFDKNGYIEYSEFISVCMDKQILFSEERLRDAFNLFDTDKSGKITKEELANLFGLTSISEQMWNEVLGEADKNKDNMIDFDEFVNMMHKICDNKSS

[6] = biological target: Plasmodium falciparum protein kinase 6 (PK6, PF3D7_1337100) (UniProt Q8IDW1); assay: PfPK6 kinase inhibitors, biochemical, TCAMS library (AID 1159586); conditions: recombinant PfPK6, Kinase-Glo ATP depletion luminescence
Chain of Plasmodium falciparum protein kinase 6 (PK6, PF3D7_1337100) (Q8IDW1 1-305): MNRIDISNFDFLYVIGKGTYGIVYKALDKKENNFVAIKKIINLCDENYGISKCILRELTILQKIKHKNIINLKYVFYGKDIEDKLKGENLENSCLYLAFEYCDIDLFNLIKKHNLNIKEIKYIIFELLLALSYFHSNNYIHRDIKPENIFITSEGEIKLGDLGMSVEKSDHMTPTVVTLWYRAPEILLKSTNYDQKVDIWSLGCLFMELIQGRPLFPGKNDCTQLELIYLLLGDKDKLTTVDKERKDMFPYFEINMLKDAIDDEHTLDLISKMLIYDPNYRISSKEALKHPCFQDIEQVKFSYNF

[7] = biological target: Protein kinase 7 (PK7), Plasmodium falciparum 3D7 (PF3D7_0213400) (UniProt Q7YTF7); assay: inhibition of Plasmodium PK7 catalytic activity – biochemical, TCAMS antimalarial set, Kinase-Glo luminescence (AID 1159587); conditions: recombinant PfPK7, Kinase-Glo ATP depletion luminescence
Chain of Protein kinase 7 (PK7), Plasmodium falciparum 3D7 (PF3D7_0213400) (Q7YTF7 1-343): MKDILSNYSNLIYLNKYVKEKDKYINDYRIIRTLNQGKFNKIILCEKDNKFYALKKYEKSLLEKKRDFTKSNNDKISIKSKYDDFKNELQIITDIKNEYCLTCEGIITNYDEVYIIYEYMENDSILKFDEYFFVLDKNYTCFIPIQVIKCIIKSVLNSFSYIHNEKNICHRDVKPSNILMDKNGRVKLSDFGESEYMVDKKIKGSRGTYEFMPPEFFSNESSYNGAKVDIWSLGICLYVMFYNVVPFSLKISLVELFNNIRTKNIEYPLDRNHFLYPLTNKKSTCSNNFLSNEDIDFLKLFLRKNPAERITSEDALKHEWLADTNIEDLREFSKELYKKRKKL

[8] = biological target: Calcium-dependent protein kinase 4 (Plasmodium falciparum (isolate 3D7)) (UniProt Q8IBS5); assay: PfCDPK4 kinase inhibitors, biochemical, TCAMS library (AID 1159588; cut-off not given, nearly all actives have IC50 up to about 0.91 µM); conditions: recombinant PfCDPK4, Kinase-Glo ATP depletion luminescence
Chain of Calcium-dependent protein kinase 4 (Plasmodium falciparum (isolate 3D7)) (Q8IBS5 whole entry, looked up): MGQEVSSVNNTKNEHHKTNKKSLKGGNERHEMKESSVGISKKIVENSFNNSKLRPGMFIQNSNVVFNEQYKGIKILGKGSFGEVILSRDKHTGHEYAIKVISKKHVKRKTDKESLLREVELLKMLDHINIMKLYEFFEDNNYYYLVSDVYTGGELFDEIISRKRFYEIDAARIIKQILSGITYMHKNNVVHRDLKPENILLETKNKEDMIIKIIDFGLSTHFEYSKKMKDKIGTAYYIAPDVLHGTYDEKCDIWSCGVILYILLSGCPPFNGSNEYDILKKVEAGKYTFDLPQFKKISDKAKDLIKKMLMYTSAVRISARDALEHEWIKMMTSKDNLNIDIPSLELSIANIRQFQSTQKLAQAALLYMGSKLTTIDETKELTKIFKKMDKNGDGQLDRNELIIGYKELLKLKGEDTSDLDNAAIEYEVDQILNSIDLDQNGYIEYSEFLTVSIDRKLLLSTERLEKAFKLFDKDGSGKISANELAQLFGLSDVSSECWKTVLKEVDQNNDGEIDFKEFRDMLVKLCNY

| SMILES | growth inhibition [1] | inhibition [2] | inhibition [3] | growth inhibition [4] | outcome [5] | outcome [6] | outcome [7] | outcome [8] |
| --- | --- | --- | --- | --- | --- | --- | --- | --- |
| O=C(NCCN1CCCCC1)N1CCCN(c2ncnc3cc(-c4ccccc4)sc23)CC1 | 80% (active) | 2% | -1% | 89% (active) | inactive | inactive | inactive | inactive |
| CCCCCC(C)N=C(Nc1ccc([N+](=O)[O-])cc1O)Nc1ccccc1Br (stereo not given) | 98% (active) | -1% | 5% | 99% (active) | inactive | inactive | inactive | inactive |
| O=C(C=Cc1ccc([N+](=O)[O-])cc1)N1CCC(CCN2CCC(c3c[nH]c4ccccc34)CC2)CC1 | 48% | 60% (active) | -2% | 100% (active) | inactive | inactive | inactive | inactive |
| COc1ccc(CN2CCC(CNC(C)c3cccc4ccccc34)CC2)cc1 (stereo not given) | 26% | 58% (active) | -2% | 102% (active) | inactive | inactive | inactive | inactive |
| O=S(=O)(NC1CCN(c2ccnc3ccccc23)C1)c1ccc(OC(F)(F)F)cc1 (stereo not given) | -1% | 34% | 5% | 88% (active) | inactive | inactive | inactive | inactive |
| Cc1cccc2[nH]c(-c3ccc(-c4cccc(NC(=O)c5cncn5C)c4)s3)nc12 | 16% | 13% | -5% | 103% (active) | inactive | inactive | inactive | inactive |
| CCC(CC)N1C(=O)C(c2ccccc2)(c2ccccc2)N=C1N | 61% (active) | 14% | -7% | 96% (active) | inactive | inactive | inactive | inactive |
| O=C(Nc1ccncc1)Nc1ccc2c(c1)CCN(C1CCC1)CC2 | 4% | -1% | 4% | 87% (active) | inactive | inactive | inactive | inactive |
| COc1cccc(OC)c1C(=O)N1CCC2(CC1)C(=O)N(CC(=O)NC1CCCCC1)CN2c1ccccc1 | 91% (active) | 16% | 5% | 92% (active) | inactive | inactive | inactive | inactive |
| COC(=O)C(=O)c1c(-c2ccccc2)c(-c2ccc(OC)c(OC)c2)c2c3cc(OC)c(OC)cc3ccn12 | 89% (active) | 2% | -1% | 97% (active) | inactive | inactive | inactive | inactive |
| O=C(NC12CC3CC(CC(C3)C1)C2)C(=O)c1c[nH]c2ccccc12 | 2% | 16% | 3% | 97% (active) | inactive | inactive | inactive | inactive |
| NC(=NCCc1ccccc1Cl)c1ccc2ccccc2c1 | 11% | 25% | -2% | 88% (active) | inactive | inactive | inactive | inactive |
| COc1ccc(-c2ccc(NC(=O)c3ccc(C#N)cc3)cc2)cc1CN1CCC(O)CC1 | 28% | 24% | 7% | 94% (active) | inactive | inactive | inactive | inactive |
| COc1ccc(NC(=O)c2ccc(Br)c(C)c2)cc1N1CCN(CCCc2c[nH]c3ccccc23)CC1 | 64% (active) | 21% | 0% | 102% (active) | inactive | inactive | inactive | inactive |
| CCCCn1c(-c2ccco2)nc2c(c(=O)c3ccccc3n2C)c1=O | 64% (active) | 11% | -2% | 87% (active) | inactive | inactive | inactive | inactive |
| Cc1ccccc1N1CCN(c2ccc(C(=O)NC3CC3)cn2)CC1 | 96% (active) | 14% | 0% | 96% (active) | inactive | inactive | inactive | inactive |
| O=C(/C=C/c1ccc(C(F)(F)F)cc1)NCCCCCN1CCCN(C(=O)Nc2ccc(Cl)c(Cl)c2)CC1 | 17% | 89% (active) | 0% | 100% (active) | inactive | inactive | inactive | inactive |
| COc1ccccc1C1CCN(C2CCC(NC(=O)/C=C/c3cc(F)c(F)cc3F)CC2)CC1 (stereo not given) | 0% | 39% | -5% | 85% (active) | inactive | inactive | inactive | inactive |
| O=C(C=Cc1ccc(Cl)c(Cl)c1)NCCCCCN1CCCC(CCCNS(=O)(=O)c2cccc3cccnc23)C1 (stereo not given) | 16% | 37% | 2% | 96% (active) | inactive | inactive | inactive | inactive |
| CCNc1cc(C(=O)N[C@@H](Cc2ccccc2)[C@H](O)CNCc2cccc(-c3cncnc3)c2)cc(N2CCCC2=O)c1 | 96% (active) | 5% | 2% | 97% (active) | inactive | inactive | inactive | inactive |

| SMILES | growth inhibition [1] | inhibition [2] | inhibition [3] | growth inhibition [4] | outcome [5] | outcome [6] | outcome [7] | outcome [8] |
| --- | --- | --- | --- | --- | --- | --- | --- | --- |
| CCCCNCc1ccc(-c2nc(CN(CCCN3CCN(C)CC3)C(=O)Nc3cccc(Cl)c3)cs2)cc1 | 73% (active) | 35% | 4% | 99% (active) | inactive | inactive | inactive | inactive |
| CCN(CC)C(=NCCCCCCN=C(/N=C(\N)c1ccc(Cl)cc1)N(CC)CC)/N=C(\N)c1ccc(Cl)cc1 | 99% (active) | 1% | 1% | 97% (active) | inactive | inactive | inactive | inactive |
| Fc1ccc2nc(-c3cccc(-c4ccc(CNCCN5CCNCC5)cc4)c3)[nH]c2c1 | -3% | 9% | -2% | 90% (active) | inactive | inactive | inactive | inactive |
| Cc1ccc(O)cc1Nc1ccnc2cc(-c3csc(CN(C)CCN(C)C)n3)ccc12 | 80% (active) | 3% | 4% | 101% (active) | inactive | inactive | inactive | inactive |
| CS(=O)(=O)c1ccc(CCNCc2ccc(-c3ccc(CN(C(=O)C4CCCC4)C4CCN(Cc5ccccc5)CC4)cc3)nc2)cc1 | 20% | 24% | -6% | 91% (active) | inactive | inactive | inactive | inactive |
| N=C(N)c1ccc(Oc2ccc(C(=N)N)cc2)cc1 | 85% (active) | 18% | -3% | 92% (active) | inactive | inactive | inactive | inactive |
| COc1ccc(CNC2CCN(C)CC2)cc1-c1ccc(S(=O)(=O)NCc2cccnc2)s1 | 3% | 10% | -4% | 100% (active) | inactive | inactive | inactive | inactive |
| O=C(NCCNc1ccnc(Nc2ccc(F)cc2)n1)c1cc2ccccc2s1 | 34% | -1% | -11% | 99% (active) | inactive | inactive | inactive | inactive |
| CCOC(=O)c1ccc(NC(=O)Nc2cccc(-c3ccc(-c4nc5c(C)cccc5[nH]4)s3)c2)cc1 | 99% (active) | 44% | 4% | 100% (active) | inactive | inactive | inactive | inactive |
| COc1ccc2ncc(C#N)c(CCN3CCC(NCc4cnc5c(c4)OCCO5)CC3)c2n1 | 24% | 3% | -3% | 91% (active) | inactive | inactive | inactive | inactive |
| COc1cc2nc(SCC(C)C)n(CCCn3ccnc3)c(=N)c2cc1OC | 78% (active) | 15% | -2% | 99% (active) | inactive | inactive | inactive | inactive |
| CC(C)CC(=O)N1CCNC[C@@H]1C(=O)NC1CC1 | -2% | -7% | -4% | 82% (active) | inactive | inactive | inactive | inactive |
| FC(F)(F)c1ccc2nc(-c3ccc(-c4cccc(CN5CCN(c6ccncc6)CC5)c4)cc3)[nH]c2c1 | 99% (active) | 82% (active) | 2% | 101% (active) | inactive | inactive | inactive | inactive |
| Cc1cccc2[nH]c(-c3cccc(-c4cccc(NC(=O)NCc5cccc(F)c5)c4)c3)nc12 | 32% | 11% | -2% | 98% (active) | inactive | inactive | inactive | inactive |
| CC(C)(C)C1CCc2onc(C(=O)Nc3cc(Cl)ccc3O)c2C1 (stereo not given) | 82% (active) | 5% | -2% | 98% (active) | inactive | inactive | inactive | inactive |
| O=C(c1cc(C(=O)Nc2ccc(F)cc2)c(=O)n(-c2ccc(F)cc2)c1)c1cc(Cl)ccc1O | 98% (active) | 13% | -4% | 101% (active) | inactive | inactive | inactive | inactive |
| O=C(/C=C/c1ccc(Cl)c(Cl)c1)NCCCCCN1CCC(c2c[nH]c3cc(O)ccc23)CC1 | 2% | 32% | 3% | 101% (active) | inactive | inactive | inactive | inactive |
| O=C1CCCN1CCCNCc1cccc(-c2cccc(-c3nc4ccc(F)cc4[nH]3)c2)c1 | 69% (active) | 6% | -3% | 100% (active) | inactive | inactive | inactive | inactive |
| CCS(=O)(=O)c1ccc(-c2cnc3[nH]cc(-c4ccc(N)cc4)c3c2)cc1 | 99% (active) | 24% | -5% | 92% (active) | inactive | inactive | inactive | inactive |
| CCCCNc1nccc2ccc(-c3ccncc3)cc12 | 1% | 6% | 1% | 93% (active) | inactive | inactive | inactive | inactive |
